From the supplement of paper PMC6555819

Experiments:
Assay in all cases: PBM binding z-score (relative to random genomic background probes); higher = stronger binding; sequences stand for … in GC…GCGATTGACAGCGTAGAATGAAGG
[1] = system: RARb homodimer (NR concentration 270 nM)
Procedure, shortened: (§1)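 Antibodies against each partner of ligand-free nuclear receptor dimers (one per run) detected binding on custom Agilent 4×180K protein-binding microarrays after 1 h incubation. The double-stranded probes had 34-nt variable regions carrying direct-repeat seeds, single-nucleotide variants, half-site ablations and random human genomic background sequences. Binding z-scores, from regression-normalized fluorescence, use the random background probes as reference.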

[2] = system: RARg:RXRa (NR concentration 270 nM, RXRa partner concentration 90 nM)
Procedure, shortened: as §1

[3] = system: RARg homodimer (NR concentration 270 nM)
Procedure, shortened: as §1

[4] = system: RXRa DBDmut IVT, anti-RXR (DBD mutation: RXRa K156A/R161A, NR concentration 90 nM)
Procedure, shortened: as §1

[5] = system: RXRa homodimer (NR concentration 180 nM)
Procedure, shortened: as §1

[6] = system: THRa:RXRa (NR concentration 90 nM, RXRa partner concentration 90 nM)
Procedure, shortened: as §1

[7] = system: THRa homodimer (NR concentration 90 nM)
Procedure, shortened: as §1

[8] = system: VDR homodimer (NR concentration 270 nM)
Procedure, shortened: as §1

Row | Sequence | PBM binding z-score [1] | PBM binding z-score [2] | PBM binding z-score [3] | PBM binding z-score [4] | PBM binding z-score [5] | PBM binding z-score [6] | PBM binding z-score [7] | PBM binding z-score [8]
1 | CCTGCAAGGTCATGGTCAGCTAATCTACAGTATG | 4.17 | 6.01 | 6.24 | 3.84 | 6.36 | 4.04 | 2.86 | 2.64
2 | ATATGTAGGTTAGCTGGGGTCATGCAGACTAGGC | 4.19 | 4.65 | 3.65 | 1.38 | 6.31 | 5.42 | 3.72 | 4.15
3 | TCAGATAGGTGAAGGTAACTCAGGTACGCAGTCG | 0.689 | 0.578 | 0.814 | 1.22 | 1.08 | 1.17 | 0.217 | 0.382
4 | ACTTACGAGTCAACGAGGTTATAGCACGCGTATA | 0.874 | 1.07 | 0.785 | 0.637 | 1.59 | 2.04 | 0.474 | 0.877
5 | ATCTCTAGGTATCCAAGTTCAGTGAATGCCGAAC | 1.46 | 0.373 | 0.76 | 0.842 | 0.354 | 0.837 | 0.736 | 2.5
6 | CCTACAGGGCCATTCAGAGGTCATTGATCATATG | 4.27 | 5.34 | 3.29 | 1.85 | 3.85 | 3.38 | 1.34 | 4.16
7 | CGAACTAGGTCATTGACAGGACAGGGAATAGTAA | 2.89 | 4.58 | 4.36 | 2.18 | 2.59 | 2.99 | 1.01 | 1.02
8 | TCATATAGGTAAAGAGGTGAAAGTCCGTAAGTTA | 1.56 | 1.37 | 0.762 | 1.73 | 2.04 | 1.8 | 0.621 | 0.613
9 | GCTTGTAGATCAAGGTTAAGACAGACTAAGCTAA | 0.562 | 0.461 | 0.497 | -0.0408 | 0.989 | 1.27 | -0.0509 | 0.0668
10 | TCGAGTAGGTTAGGGGCACTCAGAATGGCGTCGA | 0.798 | 0.322 | 0.17 | 0.247 | 0.488 | 0.572 | 0.0941 | 0.0717
11 | ACTTACGGGTCAACGAGGTTATACCACGCGTATA | 3.79 | 5.84 | 5.48 | 3.08 | 6.66 | 3.97 | 1.34 | 4.44
12 | CCTATTAGTTGCCCATAAGGGCAACCGAAGCTCG | 1.75 | 0.539 | 0.688 | 0.215 | 0.507 | 1.65 | 1.67 | 0.922
13 | ATATGTAGGTTATCGGGTCATTCACTTTGCGCAT | 3.14 | 3.43 | 2.55 | 1.88 | 3.56 | 3.39 | 2.94 | 3.12
14 | GCAGACAGGTGAAGCGCAGGTAACTCAGGGTGGC | -0.151 | 0.302 | 0.0246 | -0.801 | 0.395 | 0.73 | -0.688 | -0.755
15 | CCTACTGGGCCAAATAGGTCATTGATGCCGATAA | 2.48 | 2.17 | 2.25 | -0.057 | 2.2 | 1.67 | -0.13 | 0.916
16 | TCTGCTAGGTCAACGATGGTCAGATAATCTGCTA | 3.47 | 3.89 | 5.5 | 0.978 | 3.11 | 3.17 | 0.478 | -0.329
17 | CAGACTAGGTCAGGGCCAGTATAGGAGGAACGTT | 2.28 | 2.67 | 3.34 | -0.345 | 1.3 | 1.65 | 0.0626 | -0.295
18 | TCTGCTAGCTCAACGATGGTCAGCTAATCTGCTA | -0.694 | -0.391 | -0.546 | 0.109 | -0.436 | -0.558 | -1.1 | -0.902
19 | GCTGCTAGGGCAACTGATGGTCAGCTAAAGCTCG | 0.973 | 0.792 | 1.27 | -0.0325 | -0.494 | -0.0894 | -1.3 | -1.03

Row | Sequence | PBM binding z-score [1] | PBM binding z-score [2] | PBM binding z-score [3] | PBM binding z-score [4] | PBM binding z-score [5] | PBM binding z-score [6] | PBM binding z-score [7] | PBM binding z-score [8]
20 | TAGCCTAGGTCATGGGGGCCAGTATAGTGTCGGC | 3.76 | 4.91 | 4.98 | 0.677 | 3.54 | 3.64 | 2.29 | 1.94
21 | GCTGCTAAGTCAGGTTGGTCAGCTAACGGGTACG | 0.212 | -0.383 | -0.568 | -0.027 | -0.344 | -0.197 | -0.581 | -0.246
22 | ATATGTAGGTTATTGGGTCATTCAGTTTGCGCAT | 3.06 | 3.09 | 2.45 | 1.61 | 2.89 | 2.85 | 2.41 | 3.17
23 | CTCGAAAGGTCGTGCTCAGGTGAGGATACCAAAC | 2.88 | 5.12 | 3.74 | 2.24 | 4.62 | 4.22 | 2.06 | 0.965
24 | CATACAGGGTCAGCTTGGCCAGAGTAGGGACGGC | 3.06 | 4.12 | 4.29 | 1.58 | 4.13 | 2.85 | 0.515 | 0.849
25 | TCTGCTAGGTCAGTTGGCCAGCTAACGAGCTGCC | 2.15 | 2.56 | 3.53 | 0.428 | 0.616 | 1.27 | -0.473 | -0.804
26 | CTACCAAGGTGAACAAGGTCGTTGGTTACTATTC | 2.16 | 1.79 | 1.29 | 1.28 | 1.87 | 3.19 | 1.81 | 3.03
27 | GGAACAAGGGCAAAGTTGATAGCATCTGTCGACG | 1.5 | 1.92 | 1.83 | 1.5 | 1.27 | 0.979 | -0.125 | 0.766
28 | CCGACTGGGGCATAAGGTTACCAGAAGCCAGCCC | 1.99 | 1.86 | 1.08 | -0.501 | 1.26 | 2.28 | 1.23 | -0.301
29 | AGTCAAAGTTCACTAGGTAACGAAAGATTCAGCT | 3.45 | 4.86 | 5.55 | 3.95 | 3.92 | 1.85 | 0.1 | 3.69
30 | ATCTCTGGGTAAAAGTTCAGTGAATCCCGAGGAT | 2.6 | 2.36 | 2.45 | 0.812 | 1.69 | 0.969 | -0.0851 | 1.53
31 | AGAACGAGGGCACGCTGAGTTGATTGCAGAGTAG | 1.13 | 1.93 | 2.38 | 1.87 | 1.27 | 1.86 | -0.121 | 2.17
32 | GTACCAAGGTGAATAGTTCGTTGATGAGTAGGCG | 1.71 | 1.94 | 1.34 | -0.0101 | 0.854 | 1.39 | 0.601 | 0.698
33 | CCTGGGAGGACAACAGGAGGTCAGAGCTGCCAGA | 3.72 | 3.71 | 3.6 | -0.219 | 2.29 | 3.05 | 1.32 | 1.37
34 | CCTCGGAGGACAGAAGGTCATAGCTGTCCGCTTT | 3.97 | 4.4 | 3.92 | 0.657 | 3.43 | 2.95 | 0.318 | 1.45
35 | ACTATGAGTTGAGACGAGGGCAACCGATAGGTTG | 1.27 | 1.15 | 1.14 | 0.701 | 0.821 | 3.63 | 0.024 | 0.979
36 | CCTACTGGGCCACGAAAGTTCATTGATTCAGTGA | 3.23 | 2.04 | 2.29 | 1.34 | 1.46 | 1.74 | -0.104 | 4.01
37 | TCATATGGGTAAAGGTGAAAGTCGAACGATATGA | 1.36 | 1.41 | 0.964 | 0.352 | 2.08 | 1.24 | -0.573 | -0.341
38 | CCTAGAAGGCCAATCTGGGTCACTCAAGGCTTGA | 2.78 | 1.98 | 2.37 | 0.567 | 1.55 | 4.27 | 0.262 | 0.0868

Row | Sequence | PBM binding z-score [1] | PBM binding z-score [2] | PBM binding z-score [3] | PBM binding z-score [4] | PBM binding z-score [5] | PBM binding z-score [6] | PBM binding z-score [7] | PBM binding z-score [8]
39 | TCTTGTAGATCAACAGGAGGGTAAGAAAGATCGA | -0.229 | 0.172 | 0.108 | 0.172 | 0.0944 | -0.144 | -1.1 | -0.319
40 | CAGACTAGGTCACGAAAGGTCAAAGTCGAATGAC | 5.63 | 7.9 | 8.73 | 2.27 | 8.34 | 4.96 | 2.29 | 4.05
41 | ATCTTTAGGTAACCAAGTTCAGTGAATGCCGAAC | 1.55 | 0.783 | 1.04 | 1.36 | 0.709 | 2.07 | 1.25 | 2.66
42 | GTACCAAGGTGAATAGGTCGATGATGAGTAGGCG | 1.77 | 2.49 | 1.57 | -0.426 | 1.86 | 1.52 | 0.425 | 0.182
43 | GATACAGGGTCAAGGCCTGAGTACGCGTATTGAT | 3.54 | 5.4 | 5.41 | 2.19 | 5.69 | 3.37 | 0.931 | 2.52
44 | CGAACTAGGTCACCGGAAGGTCAAAGTCCGCATG | 5.45 | 8.27 | 7.14 | 2.43 | 6.38 | 4.36 | 2.81 | 4.01
45 | CGAGACAGGTGAAAGGTAACTCAGTCTGGTACGC | 0.817 | 1.2 | 0.702 | -0.262 | 2.11 | 0.861 | -0.303 | -0.342
46 | TCTTGTAGATCAACAGGAGGTTAAGAGAGATCGA | 0.58 | 1.1 | 0.453 | 0.0129 | 0.887 | 1.01 | -0.746 | -0.539
47 | ACCTACGGGTCAACGAGGTTATAGCACGCGTATA | 3.18 | 5.47 | 4.95 | 2.06 | 5.89 | 3.88 | 0.718 | 3.51
48 | CCGAATGGGGCATAAGGTTACCATAAGCCAGCCC | 1.7 | 1.67 | 1.03 | -0.221 | 1.49 | 2.1 | 1.45 | -0.245
49 | CAAACTAGGTCACCGGAATGTCAAAGTCCGCATG | 4.04 | 5.43 | 5.46 | 1.81 | 3.7 | 3.71 | 2.04 | 0.883
50 | ATCTCTAGGTAAGACTCAGTTCATTGAAGAACGC | 0.892 | 0.375 | 0.586 | 1.31 | 0.538 | 1.58 | 0.923 | 3.67
51 | GCTATTAGTTGAAAGGGCAACAGAATGATTCTCG | 1.87 | 1.36 | 1.47 | 0.874 | 1.24 | 0.672 | -0.526 | 0.397
52 | TCAGACAGGTGAAGGTAACTCGGGTACGCAGTCG | 1.04 | 0.783 | 0.664 | 1.16 | 1.23 | 1.66 | 0.72 | 0.873
53 | AGTCAAAGTTCAGGGCGAGGTAACGTAAAGCACG | 3.56 | 5.13 | 4.99 | 2.95 | 3.15 | 3.64 | 1.28 | 2.15
54 | ATCTCTAGGTAACAAGTTCAATGAAAGAGAGGAC | 2.24 | 2.06 | 1.8 | 2.15 | 1.31 | 1.76 | 1.19 | 3.97
55 | GGATCGAGGGCATTCGAGTTGATAGCATGGCGAT | 0.818 | 1.07 | 1.25 | 3.06 | 0.598 | 3.39 | -0.117 | 3.49
56 | CTCGAATGGTCGTGCTCAGGTGAGTATACCAAAC | 0.249 | -0.157 | -0.12 | -0.0041 | -0.189 | 1.11 | 0.835 | -0.378
